High-throughput results (PubChem BioAssay)
Sampled rows, rich in hits. Any-hit rate of the full collection: about 1.5%.
FEN1 inhibitor: inhibitors of human flap endonuclease 1. P39748. 0.35% of 390,000 active. Potency, µM (series often up to 114 µM), usual class: inhibitors. Recombinant FEN1 flap cleavage, fluorescence, 15 min. AID 588795; also: nearly all actives have a fitted effect of over 65% in size
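Potency values derive from four-parameter Hill fits of normalized qHTS data. The reaction used 10 nM FEN1 preincubated 15 min at room temperature with compound, then 50 nM DNA substrate, read at 0 and 15 min.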
Tb PGK inh: T. brucei PGK inhibition; P07378; AID 602233; 0.043% of 380,000 active; PGK/GAPDH coupled, Kinase-Glo luminescence, 60 min; Potency, µM (doses to about 57.5 µM), most hits filed as inhibitors; also: nearly all actives have a fitted effect of over 60% in size
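Recombinant glycosomal PGK reaction used 1,3-bisphosphoglycerate generated in-well by GAPDH (100nM final) in 100mM TEA pH 7.6, 5mM MgCl2, 0.01% Tween-20. After 60 minutes at room temperature, ATP was read by Kinase-Glo Plus luminescence end-point.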
PI5P4Ka inh: blocks human PI5P4K alpha kinase activity. AID 652105. 1.2% of 330,000 active. PI5P4Kalpha enzyme, ADP-Glo luminescence, 60 min; hits give low values. P48426. max response, %; active = max response of -50% or lower; inconclusive = between -30% and -50%; inactive = -30% or higher; also: value at the top dose of about 77 µM
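ADP-Glo luminescence end-point read after a 60 min room-temperature kinase reaction of PI5P4Kalpha plus substrate, initiated with ATP at 5 microM final. Buffer: 0.038 M HEPES pH 7.4, EGTA, 0.1% CHAPS, 5% DMSO.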
TDP1 block: blocks human tyrosyl-DNA phosphodiesterase 1; Q9NUW8; recombinant TDP1, AlphaScreen DNA substrate cleavage; Potency, µM (titrated, usually from 130 µM), actives largely listed as inhibitors; 0.28% of 350,000 active; AID 485290; also: nearly all actives have a fitted effect of over 40% in size
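Recombinant E. coli-expressed Tdp1 (1 nM) preincubated with compound 15 min at RT, then 5'-biotin/3'-phosphotyrosine-FITC DNA substrate (15 nM) added for 5 min. AlphaScreen beads (10 ug/ml) added, 10 min RT; tyrosine-FITC cleavage read as signal loss.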
WRN inhibitor: inhibitors of human WRN helicase | WRN helicase unwinding, fluorescent forked duplex, kinetic | Potency, µM (doses to about 114 µM), hits mostly inhibitors | 0.46% of 360,000 active | AID 651768; also: nearly all actives have a fitted effect of over 55% in size
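WRN at 20 nM final was preincubated with compound for 15 min at room temperature; reaction started with 100 nM forked duplex oligonucleotide carrying fluorophore and quencher plus 2 mM ATP (final). Unwinding followed kinetically by red fluorescence (ex 525/em 598 nm).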
Tb PFK block: inhibitors of T. brucei phosphofructokinase; Potency, µM (top dose mostly 57.5 µM), most hits filed as inhibitors; T. brucei PFK, ADP-Glo luminescence; AID 485367; 0.17% of 330,000 active; also: nearly all actives have a fitted effect of over 60% in size
Target sequence (O15648 whole entry, looked up): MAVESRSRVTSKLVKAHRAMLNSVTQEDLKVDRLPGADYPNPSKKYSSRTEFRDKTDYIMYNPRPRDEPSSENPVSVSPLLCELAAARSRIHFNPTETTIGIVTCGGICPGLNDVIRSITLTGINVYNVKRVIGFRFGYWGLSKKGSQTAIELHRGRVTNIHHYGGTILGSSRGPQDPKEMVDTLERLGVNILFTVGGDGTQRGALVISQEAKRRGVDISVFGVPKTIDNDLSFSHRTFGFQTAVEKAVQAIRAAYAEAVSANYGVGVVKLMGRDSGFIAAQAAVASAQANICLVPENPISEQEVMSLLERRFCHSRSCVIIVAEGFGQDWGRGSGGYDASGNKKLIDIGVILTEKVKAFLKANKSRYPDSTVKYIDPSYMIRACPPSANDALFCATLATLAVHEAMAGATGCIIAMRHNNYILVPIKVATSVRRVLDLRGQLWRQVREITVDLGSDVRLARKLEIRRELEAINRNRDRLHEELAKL
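Activity is normalized to no-enzyme wells (full inhibition) and 1.25 nM enzyme wells (no inhibition). Reaction: 0.5 mM F6P, 0.1 mM ATP, 45 min RT, ADP-Glo luminescence; concentration-response curves fitted and classed by quality.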
A number is an active result; – = inactive; ? = inconclusive; · = not tested or not shown; [ ] = another dose, or the depositor's remark. Unless noted, calls follow the shape of the dose curve; as a rule, active = well fitted curve in the direction sought with a large enough effect; inconclusive = small, poorly fitted or top-dose-only effect, or another doubt; inactive = no such curve, though single readings can be large; an effect the other way counts as inactive or inconclusive.

SMILES | FEN1 inhibitor | Tb PGK inh | PI5P4Ka inh | TDP1 block | WRN inhibitor | Tb PFK block
Nc1c(C(=O)NCC2CCCO2)sc2nc3c(c(-c4ccco4)c12)CC/C3=C\c1ccco1 (centres undefined) | 3.2µM | ? | -100 | ? | 2.8µM | –
CCc1ccc(C2C(C#N)=C(N)SC(N)=C2C#N)s1 | ? | – | -75 | – | – | ?
COc1ccc(CN(Cc2ccccc2)C(=O)c2ccc(OC)cc2O)cc1 | · | · | · | – | · | ·
COc1ccc(-c2cn3c(n2)sc2cc(C(=O)NCCCN4CCN(C)CC4)ccc23)cc1 | – | – | · | – | · | ·
CCCCCCC1Cc2cc(OC)c(OC)cc2C(C(C(=O)OCC)C(=O)OCC)O1 (centres undefined) | · | · | · | –[21 µM] | · | ·
Cc1cc(C(=O)O)ccc1-c1ccc(/C=C2\SC(=O)N(CC(=O)Nc3ccc4c(c3)OCO4)C2=O)o1 | · | · | · | 8.9µM | · | –
CC(C)C[C@H](NC(=O)[C@H](Cc1cnc[nH]1)NC(=O)[C@@H](N)Cc1cnc[nH]1)C(=O)NCC(=O)NCC(=O)N[C@@H](C)C(=O)N[C@@H](CCCCN)C(=O)N[C@@H](CCC(N)=O)C(=O)N[C@@H](C)C(=O)NCC(=O)N[C@@H](CC(=O)O)C(=O)N[C@H](C(=O)O)C(C)C | · | · | · | – | · | ·
CCOc1cccc(C(=O)N/N=C/c2ccoc2)c1 | – | – | – | – | – | –
O=C(N/N=C\c1ccc2c(c1)OCO2)c1cncc(Br)c1 | – | – | – | 50µM | – | –
CC(=O)Nc1ccc(N2C(=O)c3cccc4c(O)ccc(c34)C2=O)cc1 | ? | ? | ? | · | 50µM | ?
COc1ccc2c(c1OC)C(=O)N1c3ccccc3C(=O)N(Cc3ccco3)C21 (centres undefined) | – | · | · | – | · | ·
Cc1ccccc1NC1=C/C(=N\S(=O)(=O)c2ccc(C(=O)O)cc2)c2ccccc2C1=O | 50µM | – | – | –[0.0935 µM] | – | –
Cc1nc2ccc(-c3nc4ccc(N)cc4[nH]3)cc2[nH]1 | 35µM | – | – | – | ? | ?
CC(=O)c1c(C)[nH]c(C(=O)OCc2nnc(-c3ccc([N+](=O)[O-])cc3)o2)c1C | – | – | -59 | – | –[11.6 µM] | –
COc1ccc(OC)c2c1C(=O)c1ccccc1C2=O | ? | – | – | · | ? | –
CC(C)(C)n1ncc2c(=O)n(Cc3c(Cl)ccc(Cl)c3Cl)cnc21 | – | · | · | · | · | ·
CCOC(=O)c1c(/N=C/c2ccc(OC)cc2O)sc2c1CCN(C)C2 | – | – | – | – | – | –
CN1CCc2nc3sc(C(=O)Nc4cccc(C#N)c4)c(N)c3cc2C1 | 40µM | · | · | – | · | ·
O=C(Cn1ncc(Cl)c(Cl)c1=O)NC(=O)NC1CCCCC1 | – | – | -50 | – | –[11.6 µM] | –
CCCCc1ccc(CC(=O)NO)cc1 | – | · | · | · | · | ·
Cc1cccc2cc(C#N)c(SCCN3CCCCC3)nc12 | 50µM | – | – | · | – | ·
O=C(CN1CCCCC1)NC(=O)NC1CCCC1 | – | – | – | – | – | –
Cc1cccc(NC2=NCC(=O)N2Cc2cccs2)c1 | – | – | – | – | 50µM | –
N#C/C(=C\c1cccc(Oc2ccccc2)c1)C(=O)N1CCOCC1 | – | – | – | – | – | –
O=C(/C=C/c1ccco1)Nc1cccc2cccnc12 | ? | – | -82 | 20µM | ? | –
SMILES | FEN1 inhibitor | Tb PGK inh | PI5P4Ka inh | TDP1 block | WRN inhibitor | Tb PFK block
CNc1ccc(/C=C/c2ccccc2)cc1 | – | · | · | · | · | ·
COc1ccc(/C=N/N2C(=O)CSC2=S)cc1Br | – | – | -78 | · | – | –
CCn1ncc(/C=C2/SC(=S)NC2=O)c1C | – | – | -65.9 | – | – | –
O=C1NC(=Nc2cccnc2)S/C1=C\c1cccc(F)c1 | – | – | – | – | ? | –
COc1ccc(-c2nnc3ccc(SC(C)C)nn23)cc1OC | ? | · | · | – | · | ·
Cc1cc(/C=c2\sc3nc4ccccc4n3c2=O)c(C)n1-c1ccc(C(=O)O)cc1 | – | – | – | · | ? | –
COc1cccc(C2c3c(ncn(-c4ccccc4Br)c3=N)Oc3ccc4ccccc4c32)c1 (centres undefined) | · | · | · | – | · | ·
